Assay results: publication PMC11062922 (Nature Chemical Biology, 2023)
Like-named read-outs stand apart in the source and are kept apart here.

Key:
Settings in all cases: read-out: apparent Kd, n = 1
[1] = system: MAP2K5
[2] = system: MAP4K4
[3] = system: MAPK9
[4] = system: PIM3
[5] = system: PRKAG2
[6] = system: PRKCA
[7] = system: PRKX
[8] = system: RPS6KA3
[9] = compound concentrations:100 nM and 1000 nM (sheet 'Lestaurtinib' of Supplementary Table 1),run:Lestaurtinib_02566_R1,Plate:MR014
[10] = compound concentrations:100 nM and 1000 nM (sheet 'Lestaurtinib' of Supplementary Table 1),run:Lestaurtinib_02724_R3,Plate:MR021
[11] = compound concentrations:100 nM and 1000 nM (sheet 'Lestaurtinib' of Supplementary Table 1),run:Lestaurtinib_02748_R3,Plate:MR024
[12] = compound concentrations:100 nM and 1000 nM (sheet 'Lestaurtinib' of Supplementary Table 1),run:Lestaurtinib_02381_R2,Plate:MR004
[13] = compound concentrations:100 nM and 1000 nM (sheet 'Lestaurtinib' of Supplementary Table 1),run:Lestaurtinib_02438_R2,Plate:MR008
[14] = compound concentrations:100 nM and 1000 nM (sheet 'Lestaurtinib' of Supplementary Table 1),run:Lestaurtinib_02443_R3,Plate:MR009
[15] = compound concentrations:100 nM and 1000 nM (sheet 'Lestaurtinib' of Supplementary Table 1),run:Lestaurtinib_02724_R1,Plate:MR021
[16] = compound concentrations:100 nM and 1000 nM (sheet 'Lestaurtinib' of Supplementary Table 1),run:Lestaurtinib_03172_R1,Plate:MR031
[17] = compound concentrations:100 nM and 1000 nM (sheet 'Lestaurtinib' of Supplementary Table 1),run:Lestaurtinib_02748_R1,Plate:MR024
[18] = compound concentrations:100 nM and 1000 nM (sheet 'Lestaurtinib' of Supplementary Table 1),run:Lestaurtinib_02487_R1,Plate:MR012

Lestaurtinib was tested, and the potency estimated from few doses [1, 9] was 1.96 µM, the potency estimated from few doses [1, 10] was 1.79 µM and the potency estimated from few doses [1, 11] was 1.82 µM. It also gave a potency estimated from few doses ([1]; compound concentrations:100 nM and 1000 nM (sheet 'Lestaurtinib' of Supplementary Table 1),run:Lestaurtinib_02766_R1,Plate:MR027) of 2.21 µM, a potency estimated from few doses [2, 12] of 2.24 µM and a potency estimated from few doses [2, 13] of 1.43 µM. For the same substance, the potency estimated from few doses ([2]; compound concentrations:100 nM and 1000 nM (sheet 'Lestaurtinib' of Supplementary Table 1),run:Lestaurtinib_02443_R2,Plate:MR009) was 1.7 µM, the potency estimated from few doses ([2]; compound concentrations:100 nM and 1000 nM (sheet 'Lestaurtinib' of Supplementary Table 1),run:Lestaurtinib_02473_R2,Plate:MR010) was 1.82 µM and the potency estimated from few doses ([2]; compound concentrations:100 nM and 1000 nM (sheet 'Lestaurtinib' of Supplementary Table 1),run:Lestaurtinib_02482_R2,Plate:MR011) was 1.42 µM. It also gave a potency estimated from few doses [3, 14] of 1.3 µM, a potency estimated from few doses [3, 9] of 1.99 µM and a potency estimated from few doses ([3]; compound concentrations:100 nM and 1000 nM (sheet 'Lestaurtinib' of Supplementary Table 1),run:Lestaurtinib_02572_R1,Plate:MR015) of 1.72 µM. It also gave a potency estimated from few doses ([3]; compound concentrations:100 nM and 1000 nM (sheet 'Lestaurtinib' of Supplementary Table 1),run:Lestaurtinib_02584_R3,Plate:MR017) of 2.26 µM, a potency estimated from few doses ([3]; compound concentrations:100 nM and 1000 nM (sheet 'Lestaurtinib' of Supplementary Table 1),run:Lestaurtinib_02624_R1,Plate:MR020) of 1.41 µM and a potency estimated from few doses [3, 15] of 2.24 µM. It also gave a potency estimated from few doses ([3]; compound concentrations:100 nM and 1000 nM (sheet 'Lestaurtinib' of Supplementary Table 1),run:Lestaurtinib_02752_R3,Plate:MR025) of 2.18 µM, a potency estimated from few doses ([3]; compound concentrations:100 nM and 1000 nM (sheet 'Lestaurtinib' of Supplementary Table 1),run:Lestaurtinib_02896_R1,Plate:MR030) of 2.12 µM and a potency estimated from few doses [3, 16] of 1.9 µM. It also gave a potency estimated from few doses ([3]; compound concentrations:100 nM and 1000 nM (sheet 'Lestaurtinib' of Supplementary Table 1),run:Lestaurtinib_03260_R1,Plate:MR033) of 1.69 µM, a potency estimated from few doses [4, 17] of 0.611 µM and a potency estimated from few doses ([4]; compound concentrations:100 nM and 1000 nM (sheet 'Lestaurtinib' of Supplementary Table 1),run:Lestaurtinib_02748_R2,Plate:MR024) of 0.656 µM. The potency estimated from few doses [4, 11] was 1.43 µM, the potency estimated from few doses ([4]; compound concentrations:100 nM and 1000 nM (sheet 'Lestaurtinib' of Supplementary Table 1),run:Lestaurtinib_02752_R2,Plate:MR025) was 0.795 µM and the potency estimated from few doses ([4]; compound concentrations:100 nM and 1000 nM (sheet 'Lestaurtinib' of Supplementary Table 1),run:Lestaurtinib_03260_R2,Plate:MR033) was 0.945 µM. The potency estimated from few doses ([5]; compound concentrations:100 nM and 1000 nM (sheet 'Lestaurtinib' of Supplementary Table 1),run:Lestaurtinib_02367_R2,Plate:MR003) was 1.35 µM, the potency estimated from few doses ([5]; compound concentrations:100 nM and 1000 nM (sheet 'Lestaurtinib' of Supplementary Table 1),run:Lestaurtinib_02367_R3,Plate:MR003) was 1.36 µM and the potency estimated from few doses ([5]; compound concentrations:100 nM and 1000 nM (sheet 'Lestaurtinib' of Supplementary Table 1),run:Lestaurtinib_02407_R1,Plate:MR005) was 0.888 µM. For the same substance, the potency estimated from few doses ([5]; compound concentrations:100 nM and 1000 nM (sheet 'Lestaurtinib' of Supplementary Table 1),run:Lestaurtinib_02407_R3,Plate:MR005) was 1.34 µM, the potency estimated from few doses ([5]; compound concentrations:100 nM and 1000 nM (sheet 'Lestaurtinib' of Supplementary Table 1),run:Lestaurtinib_02422_R1,Plate:MR006) was 0.629 µM and the potency estimated from few doses [5, 13] was 1.21 µM. For the same substance, the potency estimated from few doses ([5]; compound concentrations:100 nM and 1000 nM (sheet 'Lestaurtinib' of Supplementary Table 1),run:Lestaurtinib_02473_R3,Plate:MR010) was 1.24 µM, the potency estimated from few doses [5, 18] was 0.352 µM and the potency estimated from few doses ([5]; compound concentrations:100 nM and 1000 nM (sheet 'Lestaurtinib' of Supplementary Table 1),run:Lestaurtinib_02566_R3,Plate:MR014) was 0.888 µM. It also gave a potency estimated from few doses [5, 17] of 1.24 µM, a potency estimated from few doses [5, 16] of 1.37 µM and a potency estimated from few doses ([6]; compound concentrations:100 nM and 1000 nM (sheet 'Lestaurtinib' of Supplementary Table 1),run:Lestaurtinib_02381_R1,Plate:MR004) of 2.07 µM. For the same substance, the potency estimated from few doses ([6]; compound concentrations:100 nM and 1000 nM (sheet 'Lestaurtinib' of Supplementary Table 1),run:Lestaurtinib_02381_R3,Plate:MR004) was 2.4 µM, the potency estimated from few doses ([6]; compound concentrations:100 nM and 1000 nM (sheet 'Lestaurtinib' of Supplementary Table 1),run:Lestaurtinib_02443_R1,Plate:MR009) was 1.99 µM and the potency estimated from few doses [6, 14] was 2.45 µM. The potency estimated from few doses [6, 18] was 1.72 µM, the potency estimated from few doses [6, 10] was 1.76 µM and the potency estimated from few doses [6, 17] was 2.32 µM. The potency estimated from few doses [7, 12] was 1.49 µM, the potency estimated from few doses ([7]; compound concentrations:100 nM and 1000 nM (sheet 'Lestaurtinib' of Supplementary Table 1),run:Lestaurtinib_02487_R2,Plate:MR012) was 2.11 µM and the potency estimated from few doses ([7]; compound concentrations:100 nM and 1000 nM (sheet 'Lestaurtinib' of Supplementary Table 1),run:Lestaurtinib_02487_R3,Plate:MR012) was 1.35 µM. For the same substance, the potency estimated from few doses ([7]; compound concentrations:100 nM and 1000 nM (sheet 'Lestaurtinib' of Supplementary Table 1),run:Lestaurtinib_02768_R1,Plate:MR028) was 2.23 µM, the potency estimated from few doses ([7]; compound concentrations:100 nM and 1000 nM (sheet 'Lestaurtinib' of Supplementary Table 1),run:Lestaurtinib_02802_R3,Plate:MR029) was 1.97 µM and the potency estimated from few doses ([8]; compound concentrations:100 nM and 1000 nM (sheet 'Lestaurtinib' of Supplementary Table 1),run:Lestaurtinib_02339_R3,Plate:MR001) was 1.51 µM. It also gave a potency estimated from few doses ([8]; compound concentrations:100 nM and 1000 nM (sheet 'Lestaurtinib' of Supplementary Table 1),run:Lestaurtinib_02438_R1,Plate:MR008) of 1.84 µM, a potency estimated from few doses [8, 14] of 1.65 µM and a potency estimated from few doses [8, 18] of 1.15 µM. The potency estimated from few doses ([8]; compound concentrations:100 nM and 1000 nM (sheet 'Lestaurtinib' of Supplementary Table 1),run:Lestaurtinib_02577_R1,Plate:MR016) was 1.76 µM and the potency estimated from few doses [8, 15] was 1.53 µM.
